The list is not random: actives were taken first. Their share in the collection is about 18%.
TDP1 cell CPT – qHTS for Inhibitors of human tyrosyl-DNA phosphodiesterase 1 (TDP1): qHTS in cells in presence of CPT; chicken DT40 Tdp1-/-;hTDP1 cells + 20 nM CPT, ATP luminescence, 48 h; Potency, µM (titrated, usually from 46.2 µM), for the others: at the highest dose activity change, negative = growth inhibition, actives largely listed as inhibitors; hit rate 12% among 420,000; further: potency means the concentration at half of the fitted maximal effect; nearly all actives have a fitted effect of over 55% in size
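Chicken DT40 Tdp1-/- cells stably complemented with human TDP1 were seeded at 400 cells/well in medium containing 20 nM camptothecin, exposed to pin-transferred compounds, and grown at 37 °C for at least 48 hr. Viability was read as ATP luminescence.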
Six1-Eya2 inh – qHTS Assay for Inhibitors of the Six1/Eya2 Interaction; Homeobox protein SIX1 (Homo sapiens) + Protein phosphatase EYA2 (Homo sapiens), …; AlphaScreen GST-Six1/His-Eya2 binding, biochemical; hits give low values; activity change, % (concentration not given with the values); hit rate 0.56% among 360,000; in the data active means activity change below about -65%; inconclusive means mostly about -30% to -63%
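AlphaScreen with GST-Six1 and His-Eya2 (5X mix: 250 nM and 500 nM), glutathione donor and nickel acceptor beads; buffer 50 mM Tris pH 8.0, 300 mM NaCl, 1 mM TCEP; 1 h at 37 C in the dark.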
IL1B secr inh – qHTS for Inhibitors of Inflammasome Signaling: IL-1-beta AlphaLISA Primary Screen; activity change, % at 57.5 µM; THP-1 LPS/ATP IL-1B secretion, AlphaLISA, 16 h; hits give low values; hit rate 4.7% among 360,000; AID 743279, 2014; in the data active means activity change below about -50%; inconclusive means mostly about -30% to -49%
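Secreted IL-1B measured by AlphaLISA bead assay after 16 h compound exposure of THP-1 cells; compounds (final up to 57.5 uM) added 1 h before LPS (250 ng/mL) and ATP (1.25 mM) stimulation; lower signal means less secretion.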
TDP1 block – qHTS Assay for Inhibitors of Tyrosyl-DNA Phosphodiesterase (TDP1); Tyrosyl-DNA phosphodiesterase 1 (Homo sapiens), Q9NUW8; recombinant TDP1, AlphaScreen DNA substrate cleavage; Potency, µM (highest dose often 130 µM), without a hit: at the top dose activity change, negative = inhibition, most hits filed as inhibitors; hit rate 0.28% among 350,000; AID 485290, 2010; further: potency means the concentration at half of the fitted maximal effect; nearly all actives have a fitted effect of over 40% in size
Target sequence (Q9NUW8 whole entry, looked up): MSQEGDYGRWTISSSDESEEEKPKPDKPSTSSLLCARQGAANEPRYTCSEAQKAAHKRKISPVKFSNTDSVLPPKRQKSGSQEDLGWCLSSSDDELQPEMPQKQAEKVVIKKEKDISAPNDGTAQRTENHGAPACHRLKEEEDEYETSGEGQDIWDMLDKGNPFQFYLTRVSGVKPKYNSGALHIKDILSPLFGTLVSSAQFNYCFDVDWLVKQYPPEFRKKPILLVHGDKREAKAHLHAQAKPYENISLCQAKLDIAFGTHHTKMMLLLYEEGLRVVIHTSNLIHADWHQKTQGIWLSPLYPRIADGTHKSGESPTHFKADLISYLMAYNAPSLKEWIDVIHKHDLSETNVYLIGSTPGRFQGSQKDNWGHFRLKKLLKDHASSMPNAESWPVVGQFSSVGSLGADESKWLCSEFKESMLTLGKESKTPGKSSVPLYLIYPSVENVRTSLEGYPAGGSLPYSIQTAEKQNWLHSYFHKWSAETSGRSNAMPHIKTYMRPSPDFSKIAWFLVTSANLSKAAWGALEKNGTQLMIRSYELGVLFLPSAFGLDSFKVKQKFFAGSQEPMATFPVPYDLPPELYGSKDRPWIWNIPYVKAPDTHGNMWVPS
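Here, a 5' biotin and 3' phosphotyrosine-FITC DNA oligonucleotide reports Tdp1 activity: intact substrate bridges AlphaScreen beads, while cleavage leaves a 3' phosphate and drops signal. All incubations at room temperature.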
CtBP-E1A inh – qHTS Assay for Inhibitors of the CtBP/E1A Interaction; CtBP / adenovirus E1A interaction (AlphaScreen); AlphaScreen GST-E1A/His-CtBP binding, 1536-well; hits give low values; activity change, % (concentration not given with the values); hit rate 0.49% among 340,000; AID 651724, 2012; in the data active means activity change below about -65%; inconclusive means mostly about -30% to -63%
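Steps: dispense buffer (Tris pH 8.0, NaCl 300 mM, TCEP 1 mM, BSA, Tween 20); add 5X protein mix (GST-E1A, His-CtBP, 125 nM each); pin 23 nL compound; 2 h at 37 °C, dark; add 5X beads (50 ug/mL); 1 h; read.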
DT40 TDP1 no CPT – qHTS for Inhibitors of human tyrosyl-DNA phosphodiesterase 1 (TDP1): qHTS in cells in absence of CPT; Potency, µM (titrated, usually from 46.2 µM), for inactives: at the top dose activity change, negative = growth inhibition, actives largely listed as inhibitors; hit rate 15% among 420,000; DT40 Tdp1-/- hTDP1 cells, no CPT, ATP luminescence, 48 h; AID 686978, 2013; further: potency means the concentration at half of the fitted maximal effect; nearly all actives have a fitted effect of over 55% in size
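Readout: luminescence from CellTiter-Glo after 30 min in the dark at RT. Cells: DT40 Tdp1-/- with stable hTDP1, 400/well. Exposure: compounds alone, ≥48 hr, 37 °C.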
Numbers without * were called inactive; ? = inconclusive; . = not tested or not shown. Unless noted, the call rests on the fitted dose curve; in most records, active means well fitted curve in the direction sought with a large enough effect; inconclusive means small, poorly fitted or top-dose-only effect, or another doubt; inactive means no such curve, though single readings can be large; an effect the other way counts as inactive or inconclusive. On the % scale 0 is the no-effect control and ±100 the full control effect.

SMILES	TDP1 cell CPT	Six1-Eya2 inh	IL1B secr inh	TDP1 block	CtBP-E1A inh	DT40 TDP1 no CPT
CCN(CC)S(=O)(=O)c1cc(NC(=O)C(C)N2CCN(c3ccccn3)CC2)ccc1C (configuration not stated)	18µM*	-2	-1	3%	-9	15µM*
O=C(NCCCn1ccnc1)c1ccc(C(F)(F)F)cc1	-4%	4	10	.	.	-1%
CCCC1=[N+](CC(=O)c2ccc(Br)cc2)CCn2cccc21	0%	-1	-11	.	5	?
Cc1c(C(=O)Nc2ccc3c(c2)OCCO3)oc2ccc(Br)cc12	-6%	2	-20	0%	-15	3%
CCn1c(N2CCN(S(=O)(=O)CC)CC2)nc2ccccc21	5%	5	26	7%	14	0%
O=[N+]([O-])c1ccc(/C=N/n2c(C3CCCCC3)n[nH]c2=S)cc1	?	-1	-21	1%	-23	16µM*
Cc1ccc(S(=O)(=O)Nc2ccc(Cl)cc2)cc1NC(=O)c1cc2c(s1)CCCC2	?	-5	-64*	4%	0	?
COc1ccc2[nH]c(C(=O)N/N=C/c3ccccc3OC)cc2c1	7.3µM*	-10	0	.	.	9.2µM*
CC1CC(C)C[N+](=C2C=C(N3CCCC3)CC(C)(C)C2)C1 (configuration not stated)	0.21µM*	4	?	0%	-1	0.0082µM*
COCCCn1c(C2CCCCC2)nc2oc3cc(OC)ccc3c(=O)c2c1=O	?	-1	4	0%	-2	21µM*
COc1ccc(N2CCN(c3c(S(=O)(=O)c4ccccc4)cnc4ccc(OC)cc34)CC2)cc1	23µM*	?	-10	5%	?	18µM*
NCCOc1ccccc1Cc1ccccc1	?	5	-62*	0%	0	?
CC(=O)O/N=C1\C(=O)N(Cc2ccc(C)cc2)c2ccccc21	-11%	-2	-94*	9%	-18	?
CCOC(=O)c1ccccc1O	3%	.	.	.	.	14%
CN(Cc1ccc2nonc2c1)Cc1nc(Cc2cccc(F)c2)no1	-5%	26	-16	3%	9	1%
CN(C(=O)c1ccc(NC(=O)C2CCN(C(=O)OC(C)(C)C)CC2)cc1)C1CCC1	18µM*	-2	-2	2%	3	18µM*
CCC(C(=O)OC)(C(=O)OC)c1ccc([N+](=O)[O-])cc1	-1%	5	10	-2%	-15	-1%
CCOc1ccc(S(=O)(=O)NCC(c2ccc(N(C)C)cc2)N2CCc3ccccc32)cc1 (configuration not stated)	?	.	.	9%	.	?
CCOc1ccc(-n2c(C)nc3cc(C(=O)NCCC4=CCCCC4)ccc32)cc1	18µM*	.	.	4%	.	16µM*
CSCCC1NC(=O)C(C(C)=NNC(N)=O)=C1O (configuration not stated)	?	?	0	.	2	16µM*
C[C@H]1COC(=O)[C@@H](CC(=O)OC(C)(C)C)C/C=C\C[C@@H](CC(=O)N[C@H](CO)Cc2ccccc2)C(=O)N1	?	4	2	1%	7	?
COc1cc(/C=C/C(=O)OCC(=O)NC(=O)NC23CC4CC(CC(C4)C2)C3)ccc1OCC#N	?	-2	?	8%	1	21µM*
CCn1c(=N)n(CC(=O)c2ccco2)c2ccccc21	13µM*	-1	18	2%	-10	?
COc1cccc(C(=O)N(Cc2nc(-c3cccc(C)c3)no2)C(C)C)c1OC	?	-17	26	2%	9	18µM*
CCC1(c2ccccc2)NC(=O)N(CC(=O)Nc2ccc(S(N)(=O)=O)cc2)C1=O (configuration not stated)	6%	3	15	5%	-10	2%
SMILES	TDP1 cell CPT	Six1-Eya2 inh	IL1B secr inh	TDP1 block	CtBP-E1A inh	DT40 TDP1 no CPT
CCOC(=O)c1c2ccccc2[n+]([O-])n1[C@@H](C)C(N)=O	21µM*	8	27	-4%	.	-7%
O=C(Nc1cccc(-c2cccc(Cl)c2)c1)C1CCN(Cc2ccccn2)CC1	?	2	-74*	8%	13	26µM*
CN(C(=O)c1cccc(NC(=O)Cc2cccc(NC(=O)C3CCN(C(=O)c4ccccc4)CC3)c2)c1)C1CCCC1	?	0	-3	.	-3	?
Cc1ccc(S(=O)(=O)Nc2ccccc2CNc2cccc(C)n2)cc1	?	-6	10	4%	-9	16µM*
NC(COCc1ccccc1)c1csc(Nc2cc(Oc3ccccc3)ncn2)n1 (configuration not stated)	?	-24	-79*	.	?	26µM*
COC(=O)[C@@]12C[C@@H](CC(=O)NCCc3ccccc3OC)C(=O)N(Cc3ccccc3)C1=CCC(C)(C)C2	21µM*	-8	?	.	-1	?
N#Cc1ccc(NC(=O)Nc2cccc(C#N)c2)cc1	6.5µM*	2	-11	6%	.	6.5µM*
CCOc1ccccc1N(CC(=O)N(C)Cc1ccccc1)S(=O)(=O)c1ccccc1	?	4	-12	4%	-1	?
COc1ccc(OCCOC(=O)C(C)NS(=O)(=O)c2ccc(NC(C)=O)cc2)cc1 (configuration not stated)	-15%	2	-77*	2%	.	?
CSc1ccc(/C=C2\C=Cc3cc([N+](=O)[O-])ccc32)cc1	11µM*	.	.	.	.	16µM*

Screening data from PubChem.
